Assay [1] addresses Nuclear receptor coactivator 3 (Homo sapiens) (UniProt Q9Y6Q9). Put plainly: NCOA3 GAL4-fusion reporter inhibition – cell-based, luminescence, quadruplicate, confirmation (AID 588792;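 active means mean inhibition over 43.08%, the solvent-only control mean plus 3 SD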;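 further: 0% = DMSO treated cells and 100% = gossypol at 36 µM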). The conditions noted are these: HEK293 GAL4-SRC3 luciferase reporter, at 3.6 µM, stronger effect = higher value.
In assay [2] the test system is transactivating tegument protein VP16 (Human herpesvirus 1), Gal4-VP16 luciferase reporter. Put plainly: repression of VP16-driven luciferase reporter – cell-based, luminescence, high throughput, counter-screen for SRC3 inhibitor project (AID 588794; in the data active means inhibition above about 30%). The following applies: mammalian cells, at 3.6 µM, stronger effect = higher value.
The target in assay [3] is Nuclear receptor coactivator 1 (Homo sapiens) (UniProt Q15788). The experiment in a line: NCOA1 GAL4-fusion reporter inhibition – cell-based, luminescence, quadruplicate, confirmation (AID 588820;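 active means mean inhibition above 46.68%, the untreated control wells mean plus 3 SD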;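 further: 0% = DMSO wells and 100% = gossypol 36 µM treated wells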). The following applies: HEK293 GAL4-SRC1 luciferase reporter, at 3.6 µM, stronger effect = higher value. Background: In a reporter assay the amount or activity of a reporter protein is the signal.

A short description of assay [4]: repression of VP16-driven luciferase reporter – cell-based, luminescence, high throughput, counter-screen for SRC1 inhibitor project (AID 588824; in the data active means inhibition above about 25%). The conditions noted are these: cell-based VP16 transactivation luciferase luminescence; at 3.6 µM; stronger effect = higher value.
Assay [5] has as its target Nuclear receptor subfamily 5 group A member 2 (Homo sapiens) (UniProt O00482). Put plainly: NR5A2 activity suppression in reporter cells – cell-based, luminescence, confirmation (AID 651613).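 Further: HEK293T cells co-transfected with LRH-1 and StAR promoter luciferase reporter; 0% = vehicle wells and 100% = parental cells lacking receptor.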 The conditions noted are these: cell-based LRH-1 luciferase reporter, inverse agonism; at 3.6 µM; stronger effect = higher value.
The target of assay [6] is Steroidogenic factor 1 (Homo sapiens) (UniProt Q13285). The experiment in a line: inverse agonism at SF1 nuclear receptor – cell-based, luminescence, high throughput, counter-screen for LRH-1 inverse agonist project (AID 651614; in the data active means inhibition above about 44%;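 further: cells cotransfected with StAR promoter reporter and SF1 expression vector; 0% = vehicle on cells with receptor and 100% = vehicle on cells lacking receptor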). The following applies: cell-based SF1 luciferase reporter, at 3.6 µM, stronger effect = higher value. (In general: The purpose of a counterscreen is to sort out artefacts and off-target activity.)

The nature of assay [7]: StAR promoter reporter inhibitors, counter-screen for LRH-1 inverse agonist project, cell-based, luminescence, high throughput (AID 651611; in the data active means inhibition above about 28%). The following applies: StAR promoter luciferase reporter counterscreen, at 3.6 µM, stronger effect = higher value.
Assay [8] can be described thus: compounds suppressing VP16-driven luciferase signal – cell-based, luminescence, high throughput, counter-screen for LRH-1 inverse agonist project (AID 651615; in the data active means inhibition above about 33%). The following applies: Gal4-VP16 luciferase reporter cells, at 3.6 µM, stronger effect = higher value.
Assay [9] concerns transactivating tegument protein VP16 (Human herpesvirus 1). The experiment in a line: compounds suppressing VP16-driven luciferase signal – cell-based, luminescence, single concentration, counter-screen for SRC2 inhibitor project (AID 652007; in the data active means inhibition above about 36%). The following applies: cell-based VP16 transactivation luciferase reporter, at 8.9 µM, stronger effect = higher value.
Assay [10] has as its target Nuclear receptor coactivator 2 (Homo sapiens) (UniProt Q15596). Put plainly: inhibition of GAL4-SRC2 driven luciferase expression – cell-based, luminescence, HEK293, triplicate, confirmation (AID 652008;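 active means mean inhibition above 46.5%, the solvent-only control mean plus 3 SD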;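 further: 0% = DMSO-treated cells and 100% = Gossypol at 36 µM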). The conditions noted are these: HEK293 GAL4-SRC2 luciferase reporter, at 8.9 µM, stronger effect = higher value.

A number with no mark means an inactive call. Active and inactive are the calls of the source. Unless noted, no stated cut-off is given here; in the data, active means inhibition above about 42%; inactive means the rest.

Steroidogenic factor 1 (Homo sapiens), sequence (Q13285 whole entry, looked up): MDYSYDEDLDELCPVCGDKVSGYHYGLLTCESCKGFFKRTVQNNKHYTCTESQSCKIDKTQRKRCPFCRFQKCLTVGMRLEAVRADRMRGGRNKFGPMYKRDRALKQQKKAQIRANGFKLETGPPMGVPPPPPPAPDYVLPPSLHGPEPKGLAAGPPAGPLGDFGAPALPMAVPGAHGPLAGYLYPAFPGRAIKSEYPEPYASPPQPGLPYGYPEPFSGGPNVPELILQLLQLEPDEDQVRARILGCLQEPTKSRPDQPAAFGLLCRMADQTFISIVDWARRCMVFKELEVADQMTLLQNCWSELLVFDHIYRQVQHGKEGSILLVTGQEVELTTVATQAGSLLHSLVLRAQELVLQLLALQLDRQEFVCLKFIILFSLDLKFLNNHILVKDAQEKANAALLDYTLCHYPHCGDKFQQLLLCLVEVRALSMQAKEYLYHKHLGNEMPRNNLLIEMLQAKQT
Nuclear receptor coactivator 2 (Homo sapiens), sequence (Q15596 whole entry, looked up, the tested form may be a part): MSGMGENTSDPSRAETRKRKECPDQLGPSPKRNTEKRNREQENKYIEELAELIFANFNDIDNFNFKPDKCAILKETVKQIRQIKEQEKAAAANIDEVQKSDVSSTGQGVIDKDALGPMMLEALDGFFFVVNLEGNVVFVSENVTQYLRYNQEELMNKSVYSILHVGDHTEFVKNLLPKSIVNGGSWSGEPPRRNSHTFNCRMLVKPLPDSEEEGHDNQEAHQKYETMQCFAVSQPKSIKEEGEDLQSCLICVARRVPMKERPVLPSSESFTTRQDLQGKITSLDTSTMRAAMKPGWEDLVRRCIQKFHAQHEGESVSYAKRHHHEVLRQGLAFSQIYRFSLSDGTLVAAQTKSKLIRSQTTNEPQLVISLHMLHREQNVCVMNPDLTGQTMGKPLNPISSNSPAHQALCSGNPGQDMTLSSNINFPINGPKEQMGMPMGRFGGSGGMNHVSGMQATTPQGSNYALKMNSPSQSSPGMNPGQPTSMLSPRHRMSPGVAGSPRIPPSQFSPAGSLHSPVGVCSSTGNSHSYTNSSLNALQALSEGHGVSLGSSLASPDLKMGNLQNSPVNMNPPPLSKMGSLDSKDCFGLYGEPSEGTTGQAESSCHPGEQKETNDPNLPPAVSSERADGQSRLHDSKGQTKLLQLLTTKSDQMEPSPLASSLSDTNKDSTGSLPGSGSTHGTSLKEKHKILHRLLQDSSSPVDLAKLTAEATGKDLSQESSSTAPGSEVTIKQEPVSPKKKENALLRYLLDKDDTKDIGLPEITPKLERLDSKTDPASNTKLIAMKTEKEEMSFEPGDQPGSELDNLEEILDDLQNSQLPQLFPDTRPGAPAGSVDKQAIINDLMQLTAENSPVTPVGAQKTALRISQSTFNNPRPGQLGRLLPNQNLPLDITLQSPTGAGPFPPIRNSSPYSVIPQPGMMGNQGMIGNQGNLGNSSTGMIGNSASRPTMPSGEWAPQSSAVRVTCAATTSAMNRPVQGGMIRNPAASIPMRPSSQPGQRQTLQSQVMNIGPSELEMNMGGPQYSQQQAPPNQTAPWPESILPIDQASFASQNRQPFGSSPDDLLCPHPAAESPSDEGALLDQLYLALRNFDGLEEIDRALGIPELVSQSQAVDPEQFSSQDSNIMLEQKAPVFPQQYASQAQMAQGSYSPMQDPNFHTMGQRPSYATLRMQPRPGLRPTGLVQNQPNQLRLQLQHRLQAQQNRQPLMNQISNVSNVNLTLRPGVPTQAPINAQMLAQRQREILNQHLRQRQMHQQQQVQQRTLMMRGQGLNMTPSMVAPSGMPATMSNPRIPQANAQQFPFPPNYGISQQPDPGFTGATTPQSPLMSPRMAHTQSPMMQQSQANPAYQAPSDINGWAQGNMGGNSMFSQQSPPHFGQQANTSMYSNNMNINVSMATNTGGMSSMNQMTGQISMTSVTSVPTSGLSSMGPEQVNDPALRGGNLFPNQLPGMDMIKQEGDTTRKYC
Nuclear receptor subfamily 5 group A member 2 (Homo sapiens), sequence (O00482 whole entry, looked up): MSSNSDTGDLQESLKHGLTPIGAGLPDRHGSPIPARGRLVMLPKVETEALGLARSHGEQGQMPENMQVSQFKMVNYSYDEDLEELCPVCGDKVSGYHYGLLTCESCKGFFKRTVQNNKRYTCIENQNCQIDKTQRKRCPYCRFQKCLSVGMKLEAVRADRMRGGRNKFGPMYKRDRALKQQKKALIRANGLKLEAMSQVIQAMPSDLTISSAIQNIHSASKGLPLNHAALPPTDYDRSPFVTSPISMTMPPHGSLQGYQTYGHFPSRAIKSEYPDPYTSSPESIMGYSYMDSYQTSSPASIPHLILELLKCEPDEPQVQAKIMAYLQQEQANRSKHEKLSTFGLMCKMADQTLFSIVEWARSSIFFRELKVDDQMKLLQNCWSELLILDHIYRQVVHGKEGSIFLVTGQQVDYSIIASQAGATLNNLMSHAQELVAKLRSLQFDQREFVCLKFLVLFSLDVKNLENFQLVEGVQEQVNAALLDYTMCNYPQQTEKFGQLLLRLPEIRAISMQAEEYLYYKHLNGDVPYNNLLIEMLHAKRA
Nuclear receptor coactivator 3 (Homo sapiens), sequence (Q9Y6Q9 whole entry, looked up, the tested form may be a part): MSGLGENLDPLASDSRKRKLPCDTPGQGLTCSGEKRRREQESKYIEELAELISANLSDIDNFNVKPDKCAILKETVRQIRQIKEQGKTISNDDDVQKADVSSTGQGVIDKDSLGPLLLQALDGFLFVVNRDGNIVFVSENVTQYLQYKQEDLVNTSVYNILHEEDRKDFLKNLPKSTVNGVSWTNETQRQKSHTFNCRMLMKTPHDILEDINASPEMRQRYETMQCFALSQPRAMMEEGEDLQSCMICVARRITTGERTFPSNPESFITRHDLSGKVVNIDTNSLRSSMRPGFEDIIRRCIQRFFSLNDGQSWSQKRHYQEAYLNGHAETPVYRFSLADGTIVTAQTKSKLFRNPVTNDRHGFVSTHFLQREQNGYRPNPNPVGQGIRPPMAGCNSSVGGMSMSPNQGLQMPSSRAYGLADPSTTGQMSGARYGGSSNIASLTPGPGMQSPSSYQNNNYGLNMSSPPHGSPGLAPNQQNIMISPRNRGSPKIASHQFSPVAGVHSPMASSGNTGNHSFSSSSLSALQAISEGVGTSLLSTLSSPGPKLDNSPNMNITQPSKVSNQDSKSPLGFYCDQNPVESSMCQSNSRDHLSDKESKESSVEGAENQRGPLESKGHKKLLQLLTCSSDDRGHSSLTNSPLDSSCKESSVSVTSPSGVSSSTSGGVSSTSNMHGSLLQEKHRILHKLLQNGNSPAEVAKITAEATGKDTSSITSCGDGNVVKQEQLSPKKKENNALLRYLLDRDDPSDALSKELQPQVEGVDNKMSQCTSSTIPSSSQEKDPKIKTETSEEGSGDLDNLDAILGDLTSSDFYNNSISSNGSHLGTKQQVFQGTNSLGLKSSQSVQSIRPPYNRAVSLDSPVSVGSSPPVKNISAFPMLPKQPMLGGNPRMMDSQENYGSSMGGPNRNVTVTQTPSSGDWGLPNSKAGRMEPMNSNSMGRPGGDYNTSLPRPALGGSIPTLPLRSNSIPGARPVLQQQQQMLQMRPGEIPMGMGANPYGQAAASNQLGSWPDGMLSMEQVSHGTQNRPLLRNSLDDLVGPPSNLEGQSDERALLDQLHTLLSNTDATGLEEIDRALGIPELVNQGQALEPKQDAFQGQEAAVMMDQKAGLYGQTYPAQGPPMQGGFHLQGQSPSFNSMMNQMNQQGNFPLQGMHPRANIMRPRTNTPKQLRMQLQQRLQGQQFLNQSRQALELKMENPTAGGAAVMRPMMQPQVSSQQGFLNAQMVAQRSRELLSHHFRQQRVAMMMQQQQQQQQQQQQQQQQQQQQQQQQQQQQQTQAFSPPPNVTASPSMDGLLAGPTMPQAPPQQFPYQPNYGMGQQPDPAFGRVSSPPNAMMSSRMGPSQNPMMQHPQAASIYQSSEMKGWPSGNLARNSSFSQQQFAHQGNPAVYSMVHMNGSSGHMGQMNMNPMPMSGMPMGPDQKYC

`C[C@]12CC[C@H]3[C@@H](CC[C@]4(O)C[C@@H](O)CC[C@]34C=O)[C@@]1(O)CC[C@@H]2C1=CC(=O)OC1`: the inhibition (usually the drop in the measured response relative to a control, in per cent) in assay [1] is 92.8% (active); in assay [2], 81.1% (active); in assay [3] it was 46.8% (active); in assay [4] it was 79.7% (active); in assay [5], 110% (active); in [6] it was 98.7% (active).
Take `CC(=O)OC1CC2(O)C3CCC4CC(O)CCC4(C)C3CCC2(C)C1C1=CC(=O)OC1` (stereo unspecified): the inhibition is 95.9% (active) in [1]; 84.3% (active) in assay [2]; 71.4% (active) in [3]; 83.3% (active) in [4]; 96.5% (active) in [7]; 111% (active) in assay [5]. The inhibition in assay [6] is 98.7% (active); in assay [8] it was 91.9% (active); in [9], 65.2% (active); in assay [10], 45.1%.
`CC(N)C(=O)NC1C2C(=C(O)CC(O)C2O)C(=O)OC1(C)C(Cl)Cl` (stereo unspecified): the inhibition was 98.8% (active) in assay [1]; 96.8% (active) in assay [2]; 88.6% (active) in assay [3]; 96.8% (active) in assay [4]; 96.4% (active) in assay [7]; 110% (active) in [5]. Also, the inhibition in [6] was 98.5% (active); in assay [8], 98.3% (active); in [9], 77.2% (active); in assay [10], 74.3% (active).
`CCCCN=C[C@]12CCC(O)CC1(O)CCC1[C@@H]2CC[C@]2(C)[C@H](C3C=CC(=O)O3)CCC12O` (stereo partly specified): the inhibition in assay [1] is 94% (active); in [2], 75.5% (active); in [3], 42%; in assay [4], 75% (active); in assay [7] it was 97% (active); in assay [5], 110% (active). Besides, the inhibition is 98.5% (active) in assay [6], 85.2% (active) in [8], 69.6% (active) in assay [9] and 20.9% in assay [10].
For the molecule `CC12CCC(O)CC1CCC1C2CCC2(C)C(C3=CC(=O)OC3)CCC12O` (stereo unspecified), the inhibition in assay [1] was 97.6% (active); in assay [2] it was 87.9% (active); in [3] it was 70.6% (active); in assay [4], 87.4% (active); in assay [7] it was 95.7% (active); in assay [5], 110% (active). Besides, the inhibition in [6] was 98.2% (active); in [8], 89% (active); in [9], 58.5% (active); in [10] it was 23.6%.

The values above are taken from PubChem BioAssay.
